Most compounds without a hit are left out; they make up all but 1% or so of the library.
HSV replic up – increases HSV replication in cells | maximum fold increase | hit rate 0.005% among 220,000 | AID 1956 | HSV replication augmentation in cells, fold increase; in the data active means maximum fold increase above about 1.5; tested in PC3 cells
Efflux pump mplx – antifungal efflux pump inhibition, Nile Red retention; S. cerevisiae Candida pump triplex; AID 485275; hit rate 0.44% among 330,000; inhibition, % at 10 µM;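 active means plate passing quality check with inhibition over a set limit, or well fluorescence over plate mean plus 4 SD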;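 further: Nile Red retained in pooled yeast measured as flow cytometry median fluorescence; higher means more Nile Red kept so more efflux inhibition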
A1 inh – inhibitors of the anti-apoptotic protein A1, read as caspase activation | MEF A1-2A-BIM cells, Caspase-Glo 3/7 luminescence, 3 h; percent of clofoctol response, vehicle zero | caspase activation, % (concentration not given with the values) | hit rate 0.066% among 330,000;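 active means over half of replicate activation scores above 10%, or exactly half above 10 with the replicate mean above 10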
NPR1 activator – GC-A (human) enzyme activation; HEK293 GC-A cells, cGMP TR-FRET, EC30 ANP; 0% at EC30 ANP, 100% saturating ANP; activation, % at 10 µM; P16066; hit rate 0.14% among 370,000; in the data active means activation above about 40%
Target sequence (P16066 whole entry, looked up): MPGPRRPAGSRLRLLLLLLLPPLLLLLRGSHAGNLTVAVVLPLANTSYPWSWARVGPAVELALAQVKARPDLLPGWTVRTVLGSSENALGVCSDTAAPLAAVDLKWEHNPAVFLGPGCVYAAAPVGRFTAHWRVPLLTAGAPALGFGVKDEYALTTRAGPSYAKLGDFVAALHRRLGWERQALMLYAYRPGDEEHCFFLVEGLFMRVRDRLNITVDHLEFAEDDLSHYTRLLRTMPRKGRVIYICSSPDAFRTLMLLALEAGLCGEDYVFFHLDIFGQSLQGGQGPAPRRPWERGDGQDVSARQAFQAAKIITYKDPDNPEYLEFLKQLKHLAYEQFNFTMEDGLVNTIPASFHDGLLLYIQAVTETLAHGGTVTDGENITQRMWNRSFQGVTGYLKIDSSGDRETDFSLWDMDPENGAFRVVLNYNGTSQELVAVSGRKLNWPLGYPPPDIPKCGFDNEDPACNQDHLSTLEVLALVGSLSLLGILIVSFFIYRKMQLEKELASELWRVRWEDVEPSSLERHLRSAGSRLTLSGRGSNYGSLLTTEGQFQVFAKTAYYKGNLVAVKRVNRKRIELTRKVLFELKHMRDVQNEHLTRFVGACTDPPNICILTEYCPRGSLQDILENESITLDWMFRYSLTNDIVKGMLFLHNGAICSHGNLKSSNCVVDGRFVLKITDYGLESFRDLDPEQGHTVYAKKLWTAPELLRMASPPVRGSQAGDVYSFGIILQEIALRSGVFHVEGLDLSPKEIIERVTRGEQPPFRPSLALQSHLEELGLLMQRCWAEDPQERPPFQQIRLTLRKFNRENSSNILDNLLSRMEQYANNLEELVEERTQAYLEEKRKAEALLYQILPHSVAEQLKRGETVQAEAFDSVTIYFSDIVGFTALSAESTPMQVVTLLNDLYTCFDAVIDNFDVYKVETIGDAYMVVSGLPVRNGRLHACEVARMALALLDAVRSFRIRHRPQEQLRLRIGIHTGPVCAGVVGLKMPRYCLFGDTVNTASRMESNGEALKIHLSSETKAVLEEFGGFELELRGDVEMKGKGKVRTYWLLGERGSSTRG
NPR2 activator – GC-B (human) receptor activation; HEK293-GC-B cells, CNP EC30, cGMP TR-FRET; 0% at EC30 CNP, 100% saturating CNP; activation, % at 10 µM; hit rate 0.11% among 370,000;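 active means activation at 10 µM reaching about 35% in either raw or pattern-adjusted values, limit read from the data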
TAG inh – inhibitors of triacylglycerol accumulation; H9c2 cells, Nile Red lipid (TAG) fluorescence; cells loaded with 200 µM oleic acid; inhibition, % at 12.5 µM; hit rate 0.66% among 230,000; AID 651582;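 active means pattern-corrected inhibition of lipid staining of at least 50% with the nuclear-stain viability signal not falling by more than 50%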
TAG conf – triacylglycerol accumulation inhibition, confirmation | shares compounds with TAG inh | H9c2 lipid accumulation, Nile Red fluorescence; cells loaded with 200 µM oleic acid | inhibition, % at 12.5 µM | hit rate 71% among 990 | AID 651629;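 active means mean inhibition across replicates of 40% or more; inactive means mean inhibition below 40%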
A number is an active result; 0 = inactive; ? = inconclusive; - = no result given.

SMILES | HSV replic up | Efflux pump mplx | A1 inh | NPR1 activator | NPR2 activator | TAG inh | TAG conf
Cc1c(C(=O)N2CCN(c3ccc(F)cc3)CC2)sc2ncnc(N3CCN(c4ccccn4)CC3)c12 | - | 0 | 0 | 0 | 0 | - | -
Nc1ccc(C#Cc2c(-c3ccsc3)oc3ccc(N4CCOCC4)cc23)cc1 | 0 | 0 | 0 | 0 | 0 | 50.9 | 53.0
CC1CCN(c2cc(N3CCC(C)CC3)c([N+](=O)[O-])cc2/C=C(\C#N)c2nn(-c3ccccc3)c(N)c2C#N)CC1 | - | 0 | 0 | 0 | 0 | 52 | 49
Nc1cc2[nH]c(=O)c3ccccc3c2cc1Br | - | - | - | 0 | 0 | 0 | -
CCOc1ccccc1NC(=O)CCC(=O)Nc1ccccc1OCC | 0 | 0 | 0 | 0 | 0 | 58.9 | 49.1
CCCC(=O)Nc1nc2nc(-c3ccccc3)cc(-c3ccccc3)n2n1 | 0 | 0 | 0 | 0 | 0 | 52.2 | 0
Cc1ccc(OCc2nnc(SCC(=O)Nc3ccc4c(c3)OCO4)n2Cc2ccco2)cc1 | - | - | - | 0 | 0 | - | -
COc1ccc(/C=C/c2cccc[n+]2C)c(O)c1 | - | 0 | 0 | 0 | 0 | - | -
CCCCCC[C@@H](CN(CCCC)S(C)(=O)=O)c1ccccc1 | - | - | - | 0 | 0 | - | -
COC(=O)c1ccc(Cn2ccc3ccc(-c4ccc5ccn(Cc6ccc(C(=O)OC)cc6)c5c4)cc32)cc1 | - | - | - | 0 | 0 | - | -
COC(=O)c1ccc(/C=C/c2c(-c3ccsc3)oc3ccc(N4CCOCC4)cc23)cc1 | - | 0 | 0 | 0 | 0 | 59.8 | 54.3
CC(C)c1ccc(C2C3=C(COC3=O)Nc3cc4c(cc32)OCO4)cc1 (centres undefined) | 0 | 0 | 0 | 0 | 0 | 54.1 | 0
O=C(Nc1ccc(-c2csc(Nc3cccc(C(F)(F)F)c3)n2)cc1)c1ccccc1 | 0 | 0 | 0 | 0 | 0 | 51.3 | 62.9
N#Cc1cc(N2CCCCC2)c([N+](=O)[O-])cc1C#N | 0 | 0 | 0 | 0 | 0 | - | -
COc1cccc(-c2nc(-c3ccc(NC(=O)Cc4ccccc4OC)cc3)no2)c1 | 0 | - | - | - | - | 51 | 55
O=C(Cc1n[nH]c(=O)c2ccccc12)OCC(=O)c1ccc2c(c1)OCCO2 | 0 | 0 | 0 | 0 | 0 | 81 | 56
CCOC(=O)c1cnn(-c2nc(-c3ccccc3)nc3c2COC(C)(C)C3)c1N | 0 | 0 | 0 | 0 | 0 | 53.7 | 0
O=C(Nc1ccc(OC(F)(F)F)cc1)Nc1nc2ncccn2c1-c1ccc(C(F)(F)F)cc1 | - | - | - | 0 | 0 | - | -
O=C(C/C=N\O)Nc1ccc(Oc2ccccc2)cc1 | 0 | 0 | 0 | 0 | 0 | 0 | -
CS(=O)(=O)c1ccc(C(=O)OCC(=O)N2CCOCC2)cc1[N+](=O)[O-] | - | - | - | 0 | 0 | 61.7 | 59.2
COC(=O)[C@@]12CCCCC=C1N(CCc1ccc(Cl)cc1)C(=O)[C@H]2CC(=O)NCc1ccc(C)o1 | - | - | - | 0 | 0 | - | -
COC(=O)c1ccc(CN2CCC(Oc3ccc(C(=O)N4CCCCC4)cc3)CC2)cc1 | - | 0 | 0 | 0 | 0 | 0 | -
O=C(/C=C/Sc1ccc(C(F)(F)F)cn1)c1ccccc1 | 0 | 0 | 0 | 0 | 0 | 50.1 | 45.1
COc1ccccc1/C=C/C(=O)NCC(=O)N/N=C/c1cc(Br)ccc1OC | 0 | 0 | 0 | 0 | 0 | 53.6 | 0
CCOC(=O)CC[C@H]1CC[C@]2(CCCN(S(=O)(=O)c3ccccc3)C2)O1 | - | - | - | 0 | 0 | - | -
SMILES | HSV replic up | Efflux pump mplx | A1 inh | NPR1 activator | NPR2 activator | TAG inh | TAG conf
CCN1C(=O)[C@H]2[C@@H](c3ccc(-c4ccc(OC)cc4)c(OC)c3)N[C@@](CC(C)C)(C(=O)OC)[C@H]2C1=O | - | 0 | 0 | 0 | 0 | 0 | -
c1ccc(-c2nc(SCc3nc4ccccc4[nH]3)c3oc4ccccc4c3n2)cc1 | - | 0 | 0 | 0 | 0 | 73.7 | 87.8
O=C1Nc2ccc(Br)cc2/C1=N\N=C\C1=C(N2CCOCC2)C(=C/c2ccccc2)/CC1 | - | - | - | 0 | 0 | 84.5 | 136.4
COc1cc(OC)c2c(-c3ccccc3)cc(=O)oc2c1C(CCN1CCN(c2ccccc2)CC1)c1ccc(N(C)C)cc1 (centres undefined) | 0 | - | 0 | 0 | 0 | 54 | 63
N#C/C(=C\c1cccs1)c1nc2ccccc2[nH]1 | 0 | 0 | 0 | 0 | 0 | 0 | -
CCC(CO)NCc1ccc(OCC(=O)Nc2cccc(C(F)(F)F)c2)c(OC)c1 (centres undefined) | 0 | 0 | 0 | 0 | 0 | - | -
CCCC1O[C@@H]2C[C@H]3[C@@H]4CCC5=CC(=O)C=C[C@]5(C)[C@H]4[C@@H](O)C[C@]3(C)[C@]2(C(=O)CO)O1 (some centres undefined) | 0 | 0 | 0 | 0 | 0 | 66.3 | 79.3
O=C(Cc1n[nH]c(=O)c2ccccc12)OCC(=O)c1ccc(F)cc1 | - | 0 | 0 | 0 | 0 | 0 | -
CC(C)(C)OC(=O)/C=C/[C@@H](CCCCl)Sc1ccc(C(C)(C)C)cc1 | - | - | - | 0 | 0 | - | -
CCOC(=O)c1c(-c2ccc(F)cc2)csc1NC(=O)c1c(-c2ccccc2)noc1C | 0 | 0 | 0 | 0 | 0 | - | -
OCCCn1c(C2CCCN2c2nc(-c3ccc(F)cc3)cs2)nc2cc(C(F)(F)F)ccc21 (centres undefined) | 0 | 0 | 0 | 0 | 0 | 60.1 | 57.0
COc1ccc(C2OCCNC3C2C(=O)N(Cc2ccc(OC)cc2OC)C3Cc2ccccc2)cc1 (centres undefined) | - | - | - | 0 | 0 | - | -
CN(C)CCNC(=O)C(=O)Nc1ccc2c(c1)N(S(=O)(=O)c1cccs1)CCC2 | - | 0 | 0 | 0 | 0 | 54 | 54
COC(=O)c1ccc(NC(=O)C2C3CCC(C3)C2C(=O)O)cc1 (centres undefined) | 0 | 0 | 0 | 0 | 0 | 0 | -
CO/N=C\CC(=O)Nc1ccc(Oc2ccccc2)cc1 | 0 | 0 | 0 | 0 | 0 | 60.9 | 81.5
CCC(=O)Nc1nc2nc(-c3ccccc3)cc(-c3ccccc3)n2n1 | - | 0 | 0 | 0 | 0 | 0 | -
CCOC(=O)CN(C(=O)CSc1nnc2c(n1)[nH]c1ccccc12)c1ccccc1 | 0 | 0 | 0 | 0 | 0 | 51 | 0
COc1ccc(CNC(=O)c2ccc(N3CCC4(CC3)CC(c3ccc(Cl)cc3)=NO4)c(NC(=O)Cc3ccc(F)cc3)c2)cc1 | - | 0 | 0 | 0 | 0 | 60.2 | 43.9
COc1ccccc1CNC(=O)CN1C(=O)NC(c2ccccc2)(c2ccc(C)c(C)c2)C1=O (centres undefined) | - | - | - | 0 | 0 | 53.5 | 0
Cc1ccc(-c2nc3ncccn3c2NC(=O)Nc2ccc(OC(F)(F)F)cc2)cc1 | - | - | - | 0 | 0 | - | -
CC(CC(=O)Nc1ccc2c(c1)c(=O)n(C)n2-c1ccc2ccccc2c1)C(F)(F)F (centres undefined) | - | - | - | 0 | 0 | 54.6 | 44.1
CCCCNC(=O)N1CCCC1C(=O)Nc1cccc(OC)c1 (centres undefined) | - | - | - | 0 | 0 | - | -
C#CCNC(=O)C[C@H]1C[C@@]2(C(=O)OC)C(=C[C@H](C(C)C)O[C@@H]2C2CC2)N(CCc2ccc(OC)c(OC)c2)C1=O | - | - | - | 0 | 0 | - | -
COc1cccc(C(=O)C(C#N)=C(SC)SC)c1 | 0 | 0 | 0 | 0 | 0 | 0 | -
CC1(C)CC(=O)C(C=Nc2cc(C(=O)c3ccccc3)ccc2N)=C(O)C1 | ? | 0 | 0 | 0 | 0 | 0 | -
Cc1cc(C)cc(NC(=O)NC2CCN(S(=O)(=O)c3ccc(F)cc3)CC2)c1 | - | - | - | 0 | 0 | - | -

Compound activity: PubChem BioAssay, several laboratories
